Assay outcomes deposited in PubChem BioAssay by The Scripps Research Institute Molecular Screening Center.
This is a sample that favours compounds with a hit; in the whole collection about 3.5% have one here.
FBW7 act – activators of human E3 ligase FBW7; Q969H0; AlphaScreen FBW7–phospho-cyclin E peptide binding, activator screen; normalized activity (activation), % at 26.1 µM; 650,000 compounds, 0.13% hits; in the data active means normalized activity above about 1.9%;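 further: purified mutant Fbw7 with reduced substrate affinity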
TEAD-YAP block – TEAD-YAP interaction inhibition; 640,000 compounds, 1.4% hits; inhibition, % at 9.12 µM; HEK-TIYL cells, TEAD-Gal4/YAP UAS-luciferase luminescence; in the data active means inhibition above about 32%;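 further: 0% = median of test compound wells and 100% = reference inhibitor wells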
GPR151 activ – human GPR151 activation. PathHunter beta-arrestin GPR151 cells, luminescence. activation, % at 11.2 µM. 650,000 compounds, 1% hits; in the data active means activation above about 4.9%;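 further: 0% = median of compound wells and 100% = cells with positive control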
Target sequence (Q8TDV0 whole entry, looked up): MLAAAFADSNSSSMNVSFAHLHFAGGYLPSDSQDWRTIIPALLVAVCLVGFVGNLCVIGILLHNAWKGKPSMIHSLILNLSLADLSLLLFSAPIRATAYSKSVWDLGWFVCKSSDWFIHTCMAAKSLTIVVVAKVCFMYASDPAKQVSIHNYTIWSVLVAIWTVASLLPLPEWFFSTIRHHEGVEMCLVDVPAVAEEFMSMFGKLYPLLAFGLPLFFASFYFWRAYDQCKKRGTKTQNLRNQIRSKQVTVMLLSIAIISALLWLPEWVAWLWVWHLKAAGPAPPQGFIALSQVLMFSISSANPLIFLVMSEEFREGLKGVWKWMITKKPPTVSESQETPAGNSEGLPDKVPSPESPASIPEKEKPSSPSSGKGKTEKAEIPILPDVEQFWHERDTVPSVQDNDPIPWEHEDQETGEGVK
MITF primary – blocks human microphthalmia-associated transcription factor. AlphaScreen MITF homodimerization, bead proximity signal. 650,000 compounds, 0.91% hits. O75030. inhibition, % at 2.6 µM. AID 1259374; in the data active means inhibition above about 50%;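 further: 0% = vehicle wells with protein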
GPR151 conf act – confirmation of human GPR151 activators | shares compounds with GPR151 activ | GPR151 PathHunter beta-arrestin cells, luminescence, 90 min; % of EA-reagent control over plate median | activation, % at 11.2 µM | 6,700 tested, under 10 active | AID 1508609;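 active means mean percent activation across replicates above the confirmation screen cutoff of 4.91%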
GPR119 ag – activates human GPR119 in a GPR151 counter-screen; AID 1508611; GPR119 PathHunter beta-arrestin cells, luminescence, 90 min; 0 = compound-well median, 100 = enzyme-acceptor control; 6,700 compounds, 0.3% hits; activation, % at 11.2 µM; shares compounds with GPR151 activ;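 active means mean percent activation in the counterscreen above 29.09%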;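 further: counterscreen on off-target GPR119 to flag nonselective hits from the GPR151 activator screen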
The depositor's hits bear a star; / = no result shown; ! = not active in a repeat.

SMILES	FBW7 act	TEAD-YAP block	GPR151 activ	MITF primary	GPR151 conf act	GPR119 ag
CC1(C)C2CCC1(CS(=O)(=O)N1CCN(c3ccccc3F)CC1)C(=O)C2 (stereo not given)	0	2	3	-1	/	/
O=C(Nc1cccc(C(F)(F)F)c1)Nc1nnc(N2CCCC2)s1	0	0	5.9*	-1	0	-1
CCN(Cc1ccccc1)C(=O)Cn1c(=O)n(-c2ccc(OC)cc2)c(=O)c2ccccc21	0	11	7.9*	2	1	-1
COc1ccc(-c2noc(N(C)CC(=O)N3CCN(c4cccc(Cl)c4)CC3)n2)cc1	0	-4	-1	0	/	/
O=C(CCCl)Nc1ncc(Cc2ccccc2)s1	0	-1	1	8	/	/
O=C(c1cccnc1)N1CCN(Cc2ccccc2Br)CC1	0	-5	1	40	/	/
CCN1C(=O)CC(Nc2ccc(C)cc2)C1=O (stereo not given)	0	-3	-1	-3	/	/
CC(=O)c1c(C)[nH]c(C(=O)OCc2cc(=O)n3c(n2)sc2ccccc23)c1C	0	-5	-1	30	/	/
COc1ccc(C(C)=O)cc1CO/N=C/c1ccc(OC(F)F)c(OC)c1	0	-7	1	4	/	/
Oc1ccccc1-c1csc(Nc2ccccn2)n1	0	-79	7.6*	-8	-2	-15
CC[C@@H](C(=O)[C@@H](C)[C@@H](O)[C@H](C)[C@@H]1O[C@@H]([C@@H](CC)C(=O)O)CC[C@@H]1C)[C@H]1O[C@]2(C=C[C@@H](O)[C@]3(CC[C@@](C)([C@H]4CC[C@](O)(CC)[C@H](C)O4)O3)O2)[C@H](C)C[C@@H]1C	0	78*!	11*!	-4	0	6
COc1ccc(-c2c(C#N)c(N)nc3sc(C(N)=O)c(N)c23)cc1OC	0	-7	-1	17	/	/
CC(NC(=O)Nc1ccc(F)cc1F)c1ccc2c(c1)OCO2 (stereo not given)	0	-5	7.2*	7	1	0
O=C(CSc1nc2ccsc2c(=O)n1Cc1ccccc1)NCCC1=CCCCC1	0	-7	8.7*	5	1	4
CC(=O)NCCSCc1cc2cccc3c2n(c1=O)CCC3	0	-11	6.3*	9	-1	-8
CCCOc1ccc(/C=C/c2nc(O)c([N+](=O)[O-])c(=O)[nH]2)cc1OC	0	-5	-1	2	/	/
Cc1ccc(-c2c(Nc3ccc(Cl)cc3)c(=O)c2=O)cc1	0	-3	5.0*	3	2	8
CN1CSC2=C(C#N)C(c3cccc(OCc4ccccc4)c3)CC(=O)N2C1 (stereo not given)	0	-4	8.7*	8	0	-7
Cn1cc(-c2cnn3c(NCc4cccc(Cl)c4)ccnc23)cn1	0	0	1	10	/	/
C#CC(C)(CC)NS(=O)(=O)c1ccc(C)c(C)c1C (stereo not given)	1	-3	2	16	/	/
Cc1ccc(S(=O)(=O)n2cc(-c3ccnc(N)c3)c3cc(Br)cnc32)cc1	/	/	7.6*	/	0	-2
O=C(c1ccc2cc[nH]c2c1)N1CCN(C(=O)C(c2ccccc2)c2ccccc2)CC1	0	10	5.6*	8	-1	-12
CC[C@H](C)[C@@H]1NC(=O)[C@@H]2C[C@H](NC(=O)Nc3cccc(Cl)c3)CN2C1=O	0	-21	5.3*	-10	0	9
CC1(C)C(=O)NC2CCCCC2N1C(=O)CCl (stereo not given)	1	9	5.3*	10	0	-2
COCCCn1c(-c2ccc(F)cc2)nc2c(c(=O)c3ccccc3n2C)c1=O	1	0	5.9*	16	0	-5
SMILES	FBW7 act	TEAD-YAP block	GPR151 activ	MITF primary	GPR151 conf act	GPR119 ag
CC1CCCN(c2nc3c(c(=O)[nH]2)CCN(CC2CCC=CO2)C3)C1 (stereo not given)	1	-4	9.5*	-2	1	7
CC1CCN(c2nc3c(c(=O)[nH]2)CCN(Cc2cccc4nccnc24)C3)CC1	0	5	7.4*	-6	1	6
Cn1c(N)c(S(=O)(=O)N2CCN(c3ccccc3Cl)CC2)c(=O)n(C)c1=O	0	-9	26*	7	1	3
Cc1nc2sccn2c1CN1CCN(CCc2ccccc2)C(CCO)C1 (stereo not given)	0	-5	-2	19	/	/
O=C(CCCc1ccccc1)Nc1ccc(F)cc1	0	-90	6.1*	-4	-1	-13
Cc1ccc(CNS(=O)(=O)c2cc(C(=O)Nc3ccc(C(C)C)cc3)ccc2F)cc1	0	4	5.8*	13	1	7
COc1nc(-c2ccccc2Cl)nc2ccccc12	0	1	5.2*	5	1	-5
CC1(C)CC(N(Cc2cccs2)C(=O)c2ccco2)CCO1 (stereo not given)	0	-4	9.3*	15	-2	-16
O=C(O)CNC(=O)c1ccc([N+](=O)[O-])cc1Cl	0	6	3	14	/	/
O=[N+]([O-])c1ccc(N/N=C/c2cccc(O)c2O)c(S(=O)(=O)N2CCOCC2)c1	-1	-19	0	-36	/	/
O=C(Nc1ccc(C(=O)N2CCOCC2)cc1)C1CCCCC1	-2	-2	0	-4	/	/
CC(=O)N1CC(C)Sc2cc(S(=O)(=O)NCc3cccnc3)ccc21 (stereo not given)	0	-6	-1	13	/	/
COc1ccc(C2=NN(C(=O)CSc3nnc(CNC(=O)c4ccco4)n3-c3ccc([N+](=O)[O-])cc3)C(c3ccc(F)cc3)C2)cc1 (stereo not given)	0	-14	-2	-7	/	/
Fc1cc(-c2nc(Nc3ccc(-c4cnco4)cc3)ncc2F)cc(N2CCOCC2)c1	1	2	1	9	/	/
CCC(=O)Nc1cccc(NC(=O)CSc2nnnn2-c2ccccc2)c1	0	8	-1	5	/	/
CCOC(=O)CSc1nnc(Cc2ccc(OCC)cc2)n1C	0	11	0	10	/	/
CCCC(C)NS(=O)(=O)c1c(C)cc(C)cc1C (stereo not given)	0	-5	7.7*	3	1	0
O=[N+]([O-])c1ccc(C2N(c3ccccc3)CCN2c2ccccc2)s1	0	7	4.9*	11	-1	-2
CCCCc1ccc(-c2nc(Nc3cc(Oc4ccc(F)cc4)cc([N+](=O)[O-])c3)c3ccccc3n2)cc1	0	-11	1	16	/	/
CC(C)NCCOCCOc1c(Cl)cccc1Cl	0	-18	0	35	/	/
COc1ccc(CN2CCCC(O)C2)cc1OC (stereo not given)	0	11	1	45	/	/
COc1ccccc1NC(=O)[C@H]1O[C@@H]2OC(C)(C)O[C@@H]2[C@H]2OC(C)(C)O[C@H]21	0	8	6.9*	-5	2	10
O=c1nc(-c2ccccc2)c2ccccc2[nH]1	0	-14	-1	11	/	/
